{"source": "paper PMC8384837", "about": "“Expanding the binding specificity for RNA recognition by a PUF domain”", "experiment_in_all_cases": "yeast three-hybrid, YBZ-1, SC-Leu-His + 0.5 mM 3-AT, 4 days", "settings_in_all_cases": "tags: N-Gal4 AD-HA kept; label: inside an RPR1-promoter hybrid RNA with tandem MS2 sites; ssRNA", "key": {"PUM1 PUF domain R3-QFR": {"molecular_target": "PUM1 PUF domain R3-QFR (Homo sapiens, UniProt Q14671 828-1176, C935Q;R936F;Q939R)", "procedure,_shortened": "(§1)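 The interaction score is the log change in how often each variant appears, from input to selection. Frequencies came from PCR-amplified, Illumina-sequenced repeat regions of Pumilio-1 PUF domain libraries grown in strain YBZ-1 (LexA–MS2 coat fusion, HIS3 reporter) alongside matching RNA elements. Input plates were SC-Leu and selection plates were SC-Leu-His + 0.5 mM 3-AT, each for four days, and the log2 calculation used a pseudocount of 1 where a variant was absent.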"}, "PUM1 PUF domain R5-DWE": {"molecular_target": "PUM1 PUF domain R5-DWE (Homo sapiens, UniProt Q14671 828-1176, C1007D;R1008W;Q1011E)", "procedure,_shortened": "as §1"}, "PUM1 PUF domain R4-PYA": {"molecular_target": "PUM1 PUF domain R4-PYA (Homo sapiens, UniProt Q14671 828-1176, N971P;H972Y;Q975A)", "procedure,_shortened": "as §1"}, "PUM1 PUF domain R4-PWR": {"molecular_target": "PUM1 PUF domain R4-PWR (Homo sapiens, UniProt Q14671 828-1176, N971P;H972W;Q975R)", "procedure,_shortened": "as §1"}, "PUM1 PUF domain R2-IFA": {"molecular_target": "PUM1 PUF domain R2-IFA (Homo sapiens, UniProt Q14671 828-1176, N899I;Y900F;Q903A)", "procedure,_shortened": "as §1"}, "PUM1 PUF domain R3-HRS": {"molecular_target": "PUM1 PUF domain R3-HRS (Homo sapiens, UniProt Q14671 828-1176, C935H;Q939S)", "procedure,_shortened": "as §1"}, "PUM1 PUF domain R7-KHG": {"molecular_target": "PUM1 PUF domain R7-KHG (Homo sapiens, UniProt Q14671 828-1176, S1079K;N1080H;E1083G)", "procedure,_shortened": "as §1"}}, "data": [{"sequence": "GGCUAGAACUAGUGGAUCCCCCGGCGCCCGGCGGCUCGAGCCCGGGUAAGUGUAACUAGUCUGCAUGCCGCCGGGCGCCAUGCCUGCAGGUCGACUCUAGAAAACAUG", "values": [{"measurement": "binding signal", "setting": "PUM1 PUF domain R3-QFR", "result": "7.11 log2 enrichment (interaction score)"}]}, {"sequence": "GGCUAGAACUAGUGGAUCCCCCGGCGCCCGGCGGCUCGAGCCCGGGUAAGUGUAAAUAGUCUGCAUGCCGCCGGGCGCCAUGCCUGCAGGUCGACUCUAGAAAACAUG", "values": [{"measurement": "binding signal", "setting": "PUM1 PUF domain R5-DWE", "result": "3.79 log2 enrichment (interaction score)"}, {"measurement": "binding signal", "setting": "PUM1 PUF domain R4-PYA", "result": "4.99 log2 enrichment (interaction score)"}, {"measurement": "binding signal", "setting": "PUM1 PUF domain R4-PWR", "result": "1.17 log2 enrichment (interaction score)"}]}, {"sequence": "GGCUAGAACUAGUGGAUCCCCCGGCGCCCGGCGGCUCGAGCCCGGGUAAGUGUAAAAAGUCUGCAUGCCGCCGGGCGCCAUGCCUGCAGGUCGACUCUAGAAAACAUG", "values": [{"measurement": "binding signal", "setting": "PUM1 PUF domain R2-IFA", "result": "4.76 log2 enrichment (interaction score)"}]}, {"sequence": "GGCUAGAACUAGUGGAUCCCCCGGCGCCCGGCGGCUCGAGCCCGGGUAAGUGUAAGUAGUCUGCAUGCCGCCGGGCGCCAUGCCUGCAGGUCGACUCUAGAAAACAUG", "values": [{"measurement": "binding signal", "setting": "PUM1 PUF domain R3-HRS", "result": "2.22 log2 enrichment (interaction score)"}]}, {"sequence": "GGCUAGAACUAGUGGAUCCCCCGGCGCCCGGCGGCUCGAGCCCGGGUAAGUGUACAUAGUCUGCAUGCCGCCGGGCGCCAUGCCUGCAGGUCGACUCUAGAAAACAUG", "values": [{"measurement": "binding signal", "setting": "PUM1 PUF domain R4-PYA", "result": "5.06 log2 enrichment (interaction score)"}, {"measurement": "binding signal", "setting": "PUM1 PUF domain R4-PWR", "result": "5.54 log2 enrichment (interaction score)"}]}, {"sequence": "GGCUAGAACUAGUGGAUCCCCCGGCGCCCGGCGGCUCGAGCCCGGGUAAGUAUAAAUAGUCUGCAUGCCGCCGGGCGCCAUGCCUGCAGGUCGACUCUAGAAAACAUG", "values": [{"measurement": "binding signal", "setting": "PUM1 PUF domain R7-KHG", "result": "2.59 log2 enrichment (interaction score)"}]}]}
